Source: publication PMC4336329 (PLoS ONE, 2015)
Among all 310,000 compounds or so, about 14,000 (4.5%) showed an effect of 50% or more. The effect is printed as a negative number. The list comes from a sample in which strong results are over-represented; it also holds similar structures and randomly drawn compounds.

target: human ether-à-go-go-related gene (hERG) potassium channel (human, UniProt Q12809); assay: primary screen, population patch clamp on CHO cells stably expressing hERG; higher = less effect of the substance
Sequence (Q12809 whole entry, looked up): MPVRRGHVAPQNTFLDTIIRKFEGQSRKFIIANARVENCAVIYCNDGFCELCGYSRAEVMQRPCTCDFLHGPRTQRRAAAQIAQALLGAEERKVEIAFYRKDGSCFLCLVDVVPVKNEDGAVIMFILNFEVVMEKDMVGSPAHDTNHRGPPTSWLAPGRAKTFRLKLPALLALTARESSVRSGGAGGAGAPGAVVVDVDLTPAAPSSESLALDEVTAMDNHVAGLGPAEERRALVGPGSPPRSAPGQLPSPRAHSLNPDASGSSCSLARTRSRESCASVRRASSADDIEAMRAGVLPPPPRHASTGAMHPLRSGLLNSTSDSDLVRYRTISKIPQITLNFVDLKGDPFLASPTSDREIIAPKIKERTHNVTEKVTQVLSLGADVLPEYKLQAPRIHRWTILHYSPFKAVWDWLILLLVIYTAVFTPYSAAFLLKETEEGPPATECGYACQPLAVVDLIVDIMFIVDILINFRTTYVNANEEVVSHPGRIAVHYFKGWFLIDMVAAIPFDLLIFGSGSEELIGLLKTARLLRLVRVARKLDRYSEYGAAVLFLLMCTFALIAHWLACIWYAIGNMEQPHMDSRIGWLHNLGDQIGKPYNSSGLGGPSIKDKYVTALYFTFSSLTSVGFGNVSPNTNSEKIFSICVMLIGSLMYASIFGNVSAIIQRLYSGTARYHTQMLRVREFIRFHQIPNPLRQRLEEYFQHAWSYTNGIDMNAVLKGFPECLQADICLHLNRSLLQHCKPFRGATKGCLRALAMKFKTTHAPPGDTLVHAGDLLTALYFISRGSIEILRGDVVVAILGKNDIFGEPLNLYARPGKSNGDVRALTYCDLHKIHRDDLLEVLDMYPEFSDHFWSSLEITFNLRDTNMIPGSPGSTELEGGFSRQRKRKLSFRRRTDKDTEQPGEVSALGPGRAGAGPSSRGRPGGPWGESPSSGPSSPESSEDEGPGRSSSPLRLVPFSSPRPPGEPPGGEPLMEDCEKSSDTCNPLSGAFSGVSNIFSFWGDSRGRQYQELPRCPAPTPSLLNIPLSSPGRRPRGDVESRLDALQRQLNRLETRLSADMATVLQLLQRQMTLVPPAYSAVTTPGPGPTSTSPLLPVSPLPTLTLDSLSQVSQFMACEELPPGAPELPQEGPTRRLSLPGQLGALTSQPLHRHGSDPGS
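Also: peak tail current of the secondary pulse compared with the same well before compound.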

Compound | hERG current change (%, negative = inhibition) at 10uM [%]
COc1ccccc1CN1CCCC(N2CCN(c3ccc(F)cc3)CC2)C1 (stereo not drawn) | -56.2
CCOC(=O)Cc1cc(=O)n2[nH]cc(-c3cccc(Br)c3)c2n1 | 35.6
Cc1ccc(C(=O)c2c3ccc(C(F)(F)F)cc3nn2CCC(N)=O)cc1 | -5.81
Cc1ccc(CCNC(=O)CN2CCN(Cc3ccccc3F)C2=O)cc1 | -8.3
NC(=O)c1ccc(NC(=O)COc2ccc(-n3cnnn3)cc2)cc1 | -4.26
Cc1ccc(OCCCCCN2CCOCC2)cc1 | 4.39
COc1ccc(NC(=O)CC(c2ccc(F)cc2)c2ccc(OC)cc2)cc1 (stereo not drawn) | 23
O=C(NCCCN1CCc2ccccc2C1)C1CCN(S(=O)(=O)N2CCCC2)CC1 | -2.78
COc1ccccc1-c1cc2nc(C)c(CCC(=O)NCc3ccco3)c(C)n2n1 | -43.1
O=C(N/N=C/c1cc([N+](=O)[O-])ccc1O)Nc1ccccc1 | 18.2
CC(=O)c1cccc(N(C(=O)c2csnn2)C(C(=O)NC2CCCC2)c2ccccc2)c1 (stereo not drawn) | -18.5
CCOc1ccc2nc(NCCNC(=O)CC)c(C#N)cc2c1 | -12
COc1cc(C(=O)NCCCN(C)C)ccc1OCC(=O)Nc1cccc(C(F)(F)F)c1 | -59.1
CCCCOc1ccc(C(=O)N2CCN(c3ncccn3)CC2)cc1 | -9.16
CCC1C(=O)NCCN1C(=O)CCc1nnc(CCc2ccc(OC)cc2)o1 (stereo not drawn) | 21.9
Cc1ccc(O)c(NC(=O)C2CC(c3ccc(F)cc3)=NO2)c1 (stereo not drawn) | -3.98
Cc1ccc(-n2c(=O)[nH]c3ncccc3c2=O)cc1 | 30.2
c1csc(Cn2c(-c3cccs3)nc3ccccc32)c1 | -68.6
COc1ccc(CN2CCC(CNC(=O)NC3CCCCC3)CC2)cc1 | -67.7
CCOC(=O)/C=C1\SCC(=O)N1CC(=O)Nc1ccccc1OC(F)F | 18.8
CCOC(=O)c1oc2ccccc2c1NC(=O)COC | -12.2

Compound | hERG current change (%, negative = inhibition) at 10uM [%]
O=C1CC(c2ccc(F)cc2)Cc2nc(N3CCN(c4ccccc4)CC3)ncc21 (stereo not drawn) | 1.48
O=C(NCCN1CCOCC1)c1cc2sccc2n1Cc1ccc(Cl)cc1 | -59.9
CCN(CC)CCOC(=O)c1ccc([N+](=O)[O-])cc1.Cl | -23.1
c1ccc(OCCCn2ccnc2)cc1 | 16.3
O=C(Nc1ccc(Br)c(C(F)(F)F)c1)c1ccccc1 | 27.3
NC(=O)CSc1nnc(-c2ccccn2)n1Cc1ccco1 | 4.36
COc1ccc(C(=O)NCC(=O)OCC(=O)NCCC2=CCCCC2)cc1 | -12.7
CSc1cccc(NC(=S)N2CCC(N(C)C3CCCCC3)CC2)c1 | -64.4
O=C(Cn1cnc2ccccc2c1=O)N1CCN(Cc2ccc3c(c2)OCO3)CC1 | -14
O=C(Cn1cc([N+](=O)[O-])cn1)Nc1nc2ccccc2s1 | -74.6
CC(=O)N1CCC(N2CCCC(C(=O)c3cccc(Cl)c3)C2)CC1 (stereo not drawn) | 5.55
COc1ccc(C(=O)CSc2nnc(CN3CCCCC3)n2-c2ccc(F)cc2)cc1 | -57.7
Cl.O=C(NCCN1CCN(c2ccccc2)CC1)c1cccc(Cl)c1 | -54.2
O=C(CSc1nnc(-c2cccs2)o1)NCc1ccco1 | -0.74
CCCN1CCC(N(C)CCc2ccc(OC)c(OC)c2)CC1 | -11.4
Cc1ccc(CN2C(=O)C(CC(C)C)Nc3ncnc(N4CCN(c5ccccn5)CC4)c32)cc1.O=C(O)C(F)(F)F (stereo not drawn) | -43.3
NC(=O)c1ccc[n+]([C@H]2O[C@@H](COP(=O)([O-])OP(=O)(O)OC[C@H]3O[C@@H](n4cnc5c(N)ncnc54)[C@H](O)[C@@H]3O)[C@H](O)[C@@H]2O)c1 | 12.1
CC1CN(C(=O)c2cccc(S(=O)(=O)N3CCN(c4ccc(F)cc4)CC3)c2)CC(C)O1 (stereo not drawn) | -45.4
N#Cc1ccc(CN2CCN(CC(=O)Nc3ccccc3C(=O)NC3CC3)CC2)cc1 | -77.9
Cn1c2c(c(=O)c3ccccc31)CCCC2 | -4.88
O=C1c2cccc3cccc(c23)C(=O)N1CCN1CCN(CC(O)COc2ccccc2)CC1 (stereo not drawn) | -60
